# In PubChem BioAssay (NCATS):
# Records with an inconclusive call do not appear. Entries that show only a call come without a potency. Active and inactive are the calls of the source. Unless noted, calls follow the shape of the full dose curve.
# Experiments:
# [1] = Natriuretic polypeptide receptor (hNpr1) antagonism - Pilot counterscreen GloSensor control cell line (AID 1347045); also: potency is read from the fitted curve at half-maximal effect
# How it was run: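 HEK293 cGMP GloSensor cells preloaded 2 h with 2% GloSensor reagent, then compound 30 min before baseline luminescence read. Stimulated with 50 uM sodium nitroprusside, 20 min at room temperature, then read again; counterscreen for Npr1 antagonism.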
# [2] = target: Atrial natriuretic peptide receptor 1 (Homo sapiens) (UniProt P16066); assay: Natriuretic polypeptide receptor (hNpr1) antagonism - Pilot screen (AID 1347049);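 also: agonist-evoked cGMP luminescence read 20 min after hNppA addition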; also: potency is read from the fitted curve at half-maximal effect
# Chain of Atrial natriuretic peptide receptor 1 (Homo sapiens) (P16066 whole entry, looked up): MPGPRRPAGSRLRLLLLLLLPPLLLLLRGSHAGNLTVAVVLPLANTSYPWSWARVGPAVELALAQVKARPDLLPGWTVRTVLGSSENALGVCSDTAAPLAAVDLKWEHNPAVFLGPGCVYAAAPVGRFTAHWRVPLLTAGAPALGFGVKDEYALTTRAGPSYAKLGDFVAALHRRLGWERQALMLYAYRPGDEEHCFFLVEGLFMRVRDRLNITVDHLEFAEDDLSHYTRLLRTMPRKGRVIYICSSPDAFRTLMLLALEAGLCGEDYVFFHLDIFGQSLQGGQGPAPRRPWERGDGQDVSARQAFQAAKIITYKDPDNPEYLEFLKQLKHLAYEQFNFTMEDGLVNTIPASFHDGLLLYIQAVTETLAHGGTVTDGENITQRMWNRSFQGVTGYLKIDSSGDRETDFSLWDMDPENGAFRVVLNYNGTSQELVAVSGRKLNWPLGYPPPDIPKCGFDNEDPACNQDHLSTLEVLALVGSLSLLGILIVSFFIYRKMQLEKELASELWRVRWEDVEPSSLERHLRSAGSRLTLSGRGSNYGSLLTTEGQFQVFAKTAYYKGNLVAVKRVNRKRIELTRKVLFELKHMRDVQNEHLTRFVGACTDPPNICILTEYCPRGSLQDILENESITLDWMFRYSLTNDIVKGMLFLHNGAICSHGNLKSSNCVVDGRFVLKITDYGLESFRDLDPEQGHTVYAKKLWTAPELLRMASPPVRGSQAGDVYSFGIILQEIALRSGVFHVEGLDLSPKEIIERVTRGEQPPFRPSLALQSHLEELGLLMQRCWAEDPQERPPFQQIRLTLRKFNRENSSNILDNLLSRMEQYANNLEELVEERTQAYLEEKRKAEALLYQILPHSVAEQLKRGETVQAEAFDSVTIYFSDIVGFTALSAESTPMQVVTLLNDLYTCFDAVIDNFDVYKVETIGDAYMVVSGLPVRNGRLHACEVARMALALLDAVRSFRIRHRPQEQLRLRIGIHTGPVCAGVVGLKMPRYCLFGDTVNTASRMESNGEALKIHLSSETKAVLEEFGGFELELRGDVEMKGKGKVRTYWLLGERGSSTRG
# How it was run: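 HEK293 cells co-expressing hNpr1 and the GloSensor pGS-40F cGMP luciferase sensor were preloaded with 2% GloSensor reagent for 2 h. Compounds were added for 30 min at room temperature, then cells were stimulated with 0.1 nM hNppA for 20 min before luminescence readout.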
# [3] = target: Atrial natriuretic peptide receptor 2 (Homo sapiens) (UniProt P20594); assay: Natriuretic polypeptide receptor (hNpr2) antagonism - Pilot subtype selectivity assay (AID 1347050); also: potency is read from the fitted curve at half-maximal effect
# Chain of Atrial natriuretic peptide receptor 2 (Homo sapiens) (P20594 whole entry, looked up): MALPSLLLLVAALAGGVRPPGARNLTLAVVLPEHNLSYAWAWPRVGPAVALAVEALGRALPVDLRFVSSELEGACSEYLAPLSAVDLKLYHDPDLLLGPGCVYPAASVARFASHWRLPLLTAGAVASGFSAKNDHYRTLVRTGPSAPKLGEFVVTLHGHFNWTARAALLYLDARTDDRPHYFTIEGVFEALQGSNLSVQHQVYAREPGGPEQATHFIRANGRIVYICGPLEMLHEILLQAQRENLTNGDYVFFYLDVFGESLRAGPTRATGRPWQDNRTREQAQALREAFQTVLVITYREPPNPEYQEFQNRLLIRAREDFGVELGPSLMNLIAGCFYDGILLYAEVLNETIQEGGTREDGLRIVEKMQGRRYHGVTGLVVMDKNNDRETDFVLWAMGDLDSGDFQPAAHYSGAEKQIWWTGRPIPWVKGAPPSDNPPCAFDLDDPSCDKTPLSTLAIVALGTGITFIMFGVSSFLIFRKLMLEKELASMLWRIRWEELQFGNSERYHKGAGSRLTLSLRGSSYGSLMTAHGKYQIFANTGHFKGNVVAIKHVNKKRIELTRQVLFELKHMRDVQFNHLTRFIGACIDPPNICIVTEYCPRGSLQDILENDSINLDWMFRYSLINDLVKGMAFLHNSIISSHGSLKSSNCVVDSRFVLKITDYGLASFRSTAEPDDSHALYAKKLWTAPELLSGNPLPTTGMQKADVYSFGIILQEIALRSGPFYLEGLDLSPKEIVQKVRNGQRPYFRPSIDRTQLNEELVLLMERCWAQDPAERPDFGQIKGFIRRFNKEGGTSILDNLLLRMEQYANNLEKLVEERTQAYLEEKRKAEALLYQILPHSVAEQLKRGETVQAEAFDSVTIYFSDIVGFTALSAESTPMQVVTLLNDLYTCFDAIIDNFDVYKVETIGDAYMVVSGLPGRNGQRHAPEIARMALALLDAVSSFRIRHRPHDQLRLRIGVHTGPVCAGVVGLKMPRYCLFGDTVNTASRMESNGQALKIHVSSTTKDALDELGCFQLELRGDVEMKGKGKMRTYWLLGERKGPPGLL
# How it was run: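 cGMP-sensor HEK293/hNpr2 cells; 2% GloSensor reagent 2 h RT; compounds 30 min; baseline luminescence read; 1 nM hNppC agonist 20 min RT; final luminescence read by CCD camera. Antagonism = reduced post-agonist signal.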
# [4] = NS1 protein of Zika virus - qHTS assay to identify small molecule inhibitors in human HEK 293 cells (AID 1347053; active = well fitted curve in the direction sought with a large enough effect; an effect the other way counts as inactive or inconclusive; also: series mostly up to about 46 µM; nearly all actives have a fitted effect of over 55% in size)
# How it was run: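 HEK 293; 20 h pre-culture, 37 C/5% CO2; cpd 1 h pre-infection; ZIKV MR766, MOI = 0.5, 24 h, 37 C; TR-FRET NS1 readout (two anti-NS1 Abs); norm. to no-virus vs infected.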
# [5] = target: T1, Tyrosine-protein phosphatase non-receptor type substrate 1 (Homo sapiens) + Leukocyte surface antigen CD47 (Homo sapiens) (UniProt P78324+Q08722); assay: CD47-SIRPalpha protein protein interaction - LANCE assay qHTS validation (AID 1347057; active = well fitted curve in the direction sought with a large enough effect in the signal ratio, with a control signal flat, not every such curve was filed as active; the % refers to the signal ratio; also: potency is read from the fitted curve at half-maximal effect)
# T1 sequence (P78324 whole entry, looked up): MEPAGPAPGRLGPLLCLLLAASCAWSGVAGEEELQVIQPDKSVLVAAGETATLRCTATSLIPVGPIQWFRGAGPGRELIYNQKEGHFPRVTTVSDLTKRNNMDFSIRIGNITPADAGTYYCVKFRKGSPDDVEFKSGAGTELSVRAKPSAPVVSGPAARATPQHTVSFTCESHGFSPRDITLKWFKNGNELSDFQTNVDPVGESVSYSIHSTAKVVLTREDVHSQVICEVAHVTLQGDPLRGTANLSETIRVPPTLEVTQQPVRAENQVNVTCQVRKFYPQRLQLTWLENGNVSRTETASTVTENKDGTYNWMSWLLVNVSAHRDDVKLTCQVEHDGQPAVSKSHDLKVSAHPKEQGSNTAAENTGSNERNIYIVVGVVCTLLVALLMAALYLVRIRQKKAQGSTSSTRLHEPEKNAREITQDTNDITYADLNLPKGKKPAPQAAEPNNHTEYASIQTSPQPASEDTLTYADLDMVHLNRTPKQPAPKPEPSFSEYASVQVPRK
# T1 sequence (Q08722 whole entry, looked up): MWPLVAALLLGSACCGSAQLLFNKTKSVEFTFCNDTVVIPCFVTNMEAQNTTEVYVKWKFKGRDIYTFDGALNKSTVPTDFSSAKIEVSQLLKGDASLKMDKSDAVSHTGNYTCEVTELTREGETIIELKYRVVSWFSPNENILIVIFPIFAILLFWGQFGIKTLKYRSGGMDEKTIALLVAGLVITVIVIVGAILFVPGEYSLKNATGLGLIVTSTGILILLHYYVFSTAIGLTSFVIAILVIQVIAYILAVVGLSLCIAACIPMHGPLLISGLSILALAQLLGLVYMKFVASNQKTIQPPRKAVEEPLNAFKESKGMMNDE
# How it was run: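 First, His-tagged CD47 and Eu-labelled anti-His antibody met the compound for 30 min; next, site-specifically biotinylated SIRPalpha was added for 30 min; finally streptavidin-APC was added before reading the TR-FRET ratio.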
# [6] = target: T1, Tyrosine-protein phosphatase non-receptor type substrate 1 (Homo sapiens) + Leukocyte surface antigen CD47 (Homo sapiens); assay: CD47-SIRPalpha protein protein interaction - Alpha assay qHTS validation (AID 1347059; active = well fitted curve in the direction sought with a large enough effect; an effect the other way counts as inactive or inconclusive;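 also: bead proximity luminescence from CD47 binding SIRPalpha after compound preincubation with SIRPalpha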; also: potency is read from the fitted curve at half-maximal effect)
# How it was run: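 Soluble extracellular domains: Avi-tag biotinylated SIRPalpha (25 nM) preincubated 30 min RT with compound, then 6His-CD47 (12.5 nM) 30 min; Ni-NTA acceptor and streptavidin donor beads (10 ug/mL) 30 min, AlphaScreen read. PBS pH 7.4, 0.05% IGEPAL.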
# [7] = target: Parathyroid hormone/parathyroid hormone-related peptide receptor (Homo sapiens) (UniProt Q03431); assay: qHTS for PTHR1 Agonists: Optimization Screen against the NCGC LOPAC library (AID 1347079; active = well fitted curve in the direction sought with a large enough effect; an effect the other way counts as inactive or inconclusive;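 also: GloSensor cAMP luminescence in HEK-293 GP2 cells expressing human PTHR1 with IBMX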)
# Chain of Parathyroid hormone/parathyroid hormone-related peptide receptor (Homo sapiens) (Q03431 whole entry, looked up): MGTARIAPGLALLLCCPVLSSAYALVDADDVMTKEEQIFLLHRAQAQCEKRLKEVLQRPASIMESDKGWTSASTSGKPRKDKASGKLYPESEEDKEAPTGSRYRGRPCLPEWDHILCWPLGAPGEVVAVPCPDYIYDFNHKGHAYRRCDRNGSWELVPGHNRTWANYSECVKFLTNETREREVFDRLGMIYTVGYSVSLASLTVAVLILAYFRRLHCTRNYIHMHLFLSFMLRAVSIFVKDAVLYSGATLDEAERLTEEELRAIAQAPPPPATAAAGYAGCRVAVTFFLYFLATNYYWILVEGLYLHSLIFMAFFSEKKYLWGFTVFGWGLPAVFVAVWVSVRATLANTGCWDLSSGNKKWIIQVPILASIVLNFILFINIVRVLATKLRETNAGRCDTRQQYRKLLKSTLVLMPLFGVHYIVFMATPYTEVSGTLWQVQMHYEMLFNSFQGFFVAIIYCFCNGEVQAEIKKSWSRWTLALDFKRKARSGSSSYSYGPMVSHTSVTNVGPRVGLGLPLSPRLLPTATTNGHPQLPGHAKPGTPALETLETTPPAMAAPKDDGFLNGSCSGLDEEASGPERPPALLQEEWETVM
# How it was run: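 Agonist readout: GloSensor cAMP luminescence, read after 15 min at room temperature. HEK-293-derived GP2 line carries PTHR1; compounds tested as a titration for 1 hr at 37C in presence of IBMX. M-PTH (1-15) served as control.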
# [8] = qHTS for Inhibitors of the Functional Ribonucleoprotein Complex (vRNP) of Lassa (LASV) Arenavirus: LASV Primary Screen - GLuc reporter signal (AID 1347082; calls by dose curve; tested in HEK293 reporter line; also: series mostly up to about 57 µM; nearly all actives have a fitted effect of over 60% in size)
# [9] = qHTS for Inhibitors of the Functional Ribonucleoprotein Complex (vRNP) of Lassa (LASV) Arenavirus: Viability assay - alamar blue signal for LASV Primary Screen (AID 1347083; calls by dose curve; tested in HEK293 reporter line; also: series mostly up to about 57 µM; nearly all actives have a fitted effect of over 80% in size)
# [10] = qHTS for Inhibitors of the Functional Ribonucleoprotein Complex (vRNP) of Lymphocytic Choriomeningitis Arenaviruses (LCMV): Viability assay - alamar blue signal for LCMV Primary Screen (AID 1347085; calls by dose curve; tested in HEK293 reporter line; also: series mostly up to about 57 µM; nearly all actives have a fitted effect of over 80% in size)
# [11] = target: Nucleoprotein (Lymphocytic choriomeningitis virus (strain Armstrong)) (UniProt P09992); assay: qHTS for Inhibitors of the Functional Ribonucleoprotein Complex (vRNP) of Lymphocytic Choriomeningitis Arenaviruses (LCMV): LCMV Primary Screen - GLuc reporter signal (AID 1347086); also: series mostly up to about 57 µM; nearly all actives have a fitted effect of over 70% in size
# Chain of Nucleoprotein (Lymphocytic choriomeningitis virus (strain Armstrong)) (P09992 whole entry, looked up): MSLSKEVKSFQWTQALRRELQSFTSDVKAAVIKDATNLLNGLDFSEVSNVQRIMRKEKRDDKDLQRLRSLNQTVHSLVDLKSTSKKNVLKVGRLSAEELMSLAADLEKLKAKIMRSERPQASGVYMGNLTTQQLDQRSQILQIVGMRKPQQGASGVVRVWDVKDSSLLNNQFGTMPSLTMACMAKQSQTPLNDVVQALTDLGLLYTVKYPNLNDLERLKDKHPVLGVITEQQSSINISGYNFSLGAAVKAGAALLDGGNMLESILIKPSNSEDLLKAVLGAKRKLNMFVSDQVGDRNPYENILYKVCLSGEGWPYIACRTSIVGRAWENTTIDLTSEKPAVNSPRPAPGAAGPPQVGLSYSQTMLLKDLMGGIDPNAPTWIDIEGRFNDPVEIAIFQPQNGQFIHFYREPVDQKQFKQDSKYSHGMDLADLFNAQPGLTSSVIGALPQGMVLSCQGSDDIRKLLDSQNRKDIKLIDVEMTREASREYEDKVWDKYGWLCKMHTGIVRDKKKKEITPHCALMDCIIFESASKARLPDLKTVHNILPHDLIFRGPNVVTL
# [12] = target: T1, Tyrosine-protein phosphatase non-receptor type substrate 1 (Homo sapiens) + Leukocyte surface antigen CD47 (Homo sapiens); assay: CD47-SIRPalpha protein protein interaction - HTRF assay qHTS validation (AID 1347058; active = well fitted curve in the direction sought with a large enough effect in the signal ratio, not every such curve was filed as active; the % refers to the signal ratio; also: series mostly up to about 38 µM)
# How it was run: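 TR-FRET read (Ch1/Ch2 ratio) of soluble extracellular CD47 and Avi-biotinylated SIRPalpha domains in PBS pH 7.4 with 0.05% IGEPAL; 7-point compound titration. Sequential 30 min room-temperature steps; non-biotinylated SIRPalpha as control inhibitor.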
Compound,Potency [1],Potency [2],Potency [3],outcome [4],Potency [5],Potency [6],Potency [7],Potency [8],Potency [9],Potency [10],Potency [11],outcome [12]
NC(Cc1cc(O)c(O)cc1O)C(=O)O (centres undefined),inactive,inactive,inactive,inactive,13.1 µM (active),0.927 µM (active),inactive,inactive,inactive,inactive,inactive,–
NC(CCCCCP(=O)(O)O)C(=O)O (centres undefined),inactive,inactive,inactive,inactive,inactive,inactive,inactive,inactive,inactive,inactive,inactive,inactive
N=C(N)c1ccc(CS(=O)(=O)F)cc1,inactive,inactive,inactive,inactive,inactive,inactive,inactive,inactive,inactive,inactive,inactive,inactive
CC(N)[C@H](O)c1ccc(O)c(O)c1 (some centres undefined),inactive,inactive,inactive,inactive,inactive,inactive,inactive,inactive,inactive,inactive,inactive,–
C[N+]1(C)CCN(c2ccccc2)CC1,inactive,inactive,inactive,inactive,–,inactive,inactive,inactive,inactive,inactive,inactive,inactive
CCCN1CC[C@@H]2c3cc(O)ccc3CC[C@@H]21,inactive,inactive,inactive,inactive,inactive,inactive,inactive,inactive,inactive,inactive,inactive,inactive
Cc1sc2ccccc2c1CC1=NCCN1,inactive,inactive,inactive,inactive,inactive,inactive,inactive,inactive,inactive,inactive,inactive,–
COc1ccc(CNC(=O)/C=C/c2ccc3[nH]cc(CCN(C)C)c3c2)cc1,inactive,inactive,inactive,inactive,inactive,inactive,inactive,inactive,inactive,inactive,inactive,–
CC(C)(O)[C@@H]1C2OC(=O)[C@@H]1[C@]1(O)C[C@H]3O[C@]34C(=O)O[C@H]2[C@]14C (tested in a mixture with another compound),inactive,inactive,inactive,inactive,inactive,inactive,inactive,inactive,inactive,inactive,inactive,inactive
CN1CCC(c2c[nH]c3ccc(O)cc23)CC1,inactive,inactive,inactive,inactive,inactive,inactive,inactive,inactive,inactive,inactive,inactive,–
CN1CCc2cccc(Cl)c2CC1,inactive,inactive,inactive,inactive,inactive,inactive,inactive,inactive,inactive,inactive,inactive,–
CCOC(=O)c1ncn2c1[C@@H]1CCCN1C(=O)c1cc(OC)ccc1-2,inactive,inactive,inactive,inactive,inactive,inactive,inactive,inactive,inactive,inactive,inactive,inactive
c1ccc2cc(CC3=NCCN3)ccc2c1,inactive,inactive,inactive,inactive,inactive,inactive,inactive,inactive,inactive,inactive,inactive,inactive
COc1ccc2[nH]c3c(c2c1)CCNC3,inactive,inactive,inactive,inactive,inactive,–,inactive,inactive,inactive,inactive,inactive,–
Clc1ccc(N2CC3CCC(C2)N3)nn1,inactive,inactive,inactive,inactive,inactive,inactive,inactive,inactive,inactive,inactive,inactive,inactive
O=S1(=O)N(CCN2CC=C(c3c[nH]c4cc(F)ccc34)CC2)c2cccc3c2N1CCC3,inactive,inactive,inactive,inactive,inactive,inactive,inactive,inactive,inactive,inactive,inactive,–
Cc1cc([C@@H]2CCCN2C)on1,inactive,inactive,inactive,inactive,inactive,inactive,inactive,inactive,inactive,inactive,inactive,inactive
CCCN(CCC)C1CCc2cccc(O)c2C1 (centres undefined),inactive,inactive,inactive,inactive,inactive,inactive,inactive,inactive,inactive,inactive,inactive,inactive
CCCN(CCC)CCc1ccc(O)c(O)c1,inactive,inactive,inactive,inactive,inactive,inactive,inactive,inactive,inactive,inactive,inactive,inactive
CCCN1CCC[C@@H](c2cccc(O)c2)C1,inactive,inactive,inactive,inactive,inactive,inactive,inactive,inactive,inactive,inactive,inactive,inactive
NC(=O)CI,inactive,inactive,inactive,inactive,–,inactive,inactive,inactive,inactive,inactive,inactive,inactive
CC(N)c1cccc(Cl)c1Cl (centres undefined),inactive,inactive,inactive,inactive,inactive,inactive,inactive,inactive,inactive,inactive,inactive,inactive

Compound,Potency [1],Potency [2],Potency [3],outcome [4],Potency [5],Potency [6],Potency [7],Potency [8],Potency [9],Potency [10],Potency [11],outcome [12]
CC(=O)OCC1=C(C(=O)O)N2C(=O)[C@@H](NC(=O)CCC[C@@H](N)C(=O)O)[C@H]2SC1,inactive,inactive,inactive,inactive,4.65 µM (active),0.414 µM (active),inactive,inactive,inactive,inactive,inactive,–
CC(C)NP(=O)(NC(C)C)OP(=O)(NC(C)C)NC(C)C,inactive,inactive,inactive,inactive,inactive,inactive,inactive,inactive,inactive,inactive,inactive,inactive
CC12NC(Cc3ccccc31)c1ccccc12 (centres undefined),inactive,inactive,inactive,inactive,inactive,inactive,inactive,inactive,inactive,inactive,inactive,inactive
NCC(O)c1cc(O)c(O)cc1F (centres undefined),inactive,inactive,inactive,inactive,inactive,inactive,inactive,inactive,inactive,inactive,inactive,inactive
NC(=O)c1cc(N2CC2)c([N+](=O)[O-])cc1[N+](=O)[O-],inactive,inactive,inactive,inactive,inactive,–,inactive,inactive,inactive,–,inactive,–
COc1ccc2c(c1)C13CCCCC1C(C2)N(C)CC3 (centres undefined),inactive,inactive,inactive,inactive,inactive,inactive,inactive,inactive,inactive,inactive,inactive,–
CCNC(=O)[C@H]1O[C@@H](n2cnc3c(N)ncnc32)[C@H](O)[C@@H]1O,inactive,inactive,inactive,inactive,inactive,inactive,inactive,inactive,inactive,inactive,inactive,inactive
C[C@H](Cc1ccc2c(c1)OC(C(=O)O)(C(=O)O)O2)NC[C@H](O)c1cccc(Cl)c1,inactive,inactive,inactive,inactive,inactive,inactive,inactive,inactive,inactive,inactive,inactive,inactive
CCCN(CCC)[C@@H]1CCc2cccc(O)c2C1,inactive,–,inactive,inactive,inactive,inactive,inactive,inactive,inactive,inactive,inactive,inactive
C#CCN[C@H](C)Cc1ccccc1,inactive,–,inactive,inactive,inactive,inactive,inactive,inactive,inactive,inactive,inactive,inactive
C[N+](C)(C)CC#CCOC(=O)Nc1cccc(Cl)c1,inactive,–,inactive,inactive,inactive,inactive,inactive,inactive,inactive,inactive,inactive,inactive
CCCCCCCCCCCCCC(=O)O[C@@H]1[C@@H](C)[C@@]2(O)[C@@H](C=C(CO)C[C@@]3(O)C(=O)C(C)=C[C@@H]23)C2C(C)(C)[C@@]21OC(C)=O (some centres undefined),inactive,–,0.0066 µM (active),–,inactive,inactive,inactive,inactive,inactive,inactive,inactive,inactive
COc1ccc2c(c1)c(CCN1CCOCC1)c(C)n2C(=O)c1cccc(Cl)c1Cl,inactive,inactive,inactive,–,–,–,–,inactive,inactive,–,–,–
CN1CCc2cc(O)cc3c2[C@H]1Cc1ccc(O)c(O)c1-3,inactive,inactive,inactive,inactive,–,inactive,inactive,inactive,inactive,inactive,inactive,–
Cc1c2ccncc2c(C)c2c1[nH]c1ccccc12,inactive,10.7 µM (active),5.21 µM (active),–,inactive,inactive,inactive,inactive,–,–,inactive,inactive
C[C@@H]1O[C@H](C[N+](C)(C)C)CS1,inactive,inactive,inactive,–,–,–,inactive,inactive,inactive,inactive,inactive,–
CCCn1c(C)c(C(=O)c2ccc3ccccc3c2)c2ccccc21,inactive,inactive,inactive,–,–,–,inactive,inactive,inactive,inactive,inactive,–
CN1C2CCC1CC(OC(c1ccccc1)c1ccccc1N)C2 (centres undefined),inactive,inactive,–,inactive,inactive,inactive,inactive,inactive,inactive,inactive,inactive,inactive
C=CCN1CC[C@]23c4c5ccc(O)c4O[C@@H]2/C(=N/N=C2\CC[C@@]4(O)C6Cc7ccc(O)c8c7[C@@]4(CCN6CC=C)[C@@H]2O8)CC[C@@]3(O)C1C5,inactive,inactive,–,–,–,–,inactive,inactive,inactive,inactive,inactive,–
C[N+]1(C)C2CCC1CC(OC(=O)c1c[nH]c3ccccc13)C2 (centres undefined),inactive,inactive,inactive,inactive,–,inactive,inactive,inactive,inactive,inactive,inactive,inactive
Ic1ccccc1CNC1C2CCN(CC2)C1C(c1ccccc1)c1ccccc1 (centres undefined),13.1 µM (active),–,–,–,inactive,inactive,inactive,–,–,–,–,inactive
CCCN(CCC)CCc1c[nH]c2ccc(C(N)=O)cc12,inactive,inactive,inactive,–,–,–,inactive,inactive,inactive,inactive,inactive,–
